Most compounds without a hit are left out; they make up all but 6.2% or so of the library.
NTR1 ag – agonists of human NTR1, primary screen, imaging, U2OS cells, beta-arrestin-GFP, high content; Neurotensin receptor type 1 (Homo sapiens), P30989; NTR1-U2OS beta-arrestin-GFP spot imaging, agonist mode; activation, % at 20 µM; actives 0.17% (n = 330,000);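 active means activation at or above 40% of the spot to cytoplasm intensity ratio, with at least 20 cells analyzed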;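 further: 0% = DMSO without peptide and 100% = 100 nM NTR1 peptide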
Target sequence (P30989 whole entry, looked up): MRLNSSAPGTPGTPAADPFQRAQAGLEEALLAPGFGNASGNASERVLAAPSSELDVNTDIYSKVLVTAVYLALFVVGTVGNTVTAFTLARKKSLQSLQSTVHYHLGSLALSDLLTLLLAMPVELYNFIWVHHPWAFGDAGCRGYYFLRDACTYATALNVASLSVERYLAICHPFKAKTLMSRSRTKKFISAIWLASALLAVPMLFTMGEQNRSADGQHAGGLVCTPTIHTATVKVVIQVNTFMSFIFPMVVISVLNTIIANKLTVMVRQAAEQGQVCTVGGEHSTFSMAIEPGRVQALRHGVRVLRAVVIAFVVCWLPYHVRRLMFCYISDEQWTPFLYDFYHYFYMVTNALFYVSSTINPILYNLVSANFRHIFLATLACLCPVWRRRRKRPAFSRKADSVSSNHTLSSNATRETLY
AHR activator – AHR activators, primary screen, cell-based, luminescence, luciferase reporter, human; Aryl hydrocarbon receptor (Homo sapiens), P35869; AHR-responsive luciferase reporter cells; activation, % at 5 µM; actives 2.5% (n = 320,000); AID 2796, 2010; in the data active means activation above about 47%;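 further: 0% = vehicle wells and 100% = reference agonist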
GRIN3A LBD mod – binders of NR3A ligand-binding domain, primary screen, biophysical, differential scanning fluorimetry, uHTS; Glutamate receptor ionotropic, NMDA 3A (GRIN3A) ligand-binding domain; NR3A LBD differential scanning fluorimetry, Tm shift; 0% = protein alone, 100% = glycine-bound protein; Tm shift relative to glycine control, % at 25 µM; actives 2.5% (n = 340,000);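 active means melting temperature shift of at least 10% of the positive control shift, at one fixed dose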
Cardio protect – cardioprotection against H2O2-induced cell death, primary screen, uHTS, H9c2 cells, ATPLite luminescence; H9c2 cardiomyocytes, H2O2 injury protection, 2 h; protection from H2O2 cell death, % at 20 µM; actives 0.63% (n = 360,000);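 active means compounds giving at least 50% protection of heart cells from peroxide-induced death in the single-dose screen, raw or plate-pattern-corrected value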;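 further: 0% = DMSO wells with peroxide and 100% = DMSO wells without peroxide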
SUMO Mot1 rescue – yeast Mot1-301 growth rescue at high temperature, primary screen, SUMOylation pathway inhibitor project, S. cerevisiae, ATP luminescence, 38.5C; growth rescue, % at 18.8 µM; S. cerevisiae Mot1-301 growth rescue; percent above DMSO median, 100 means doubled; actives 1% (n = 320,000);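 active means every valid replicate shows activation above 250% relative to neutral control wells; inactive means the rest, any valid replicate at or below 250%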;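 further: OY570 slx delta 5 strain wells were the positive control but not used for scaling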
AI-2 QS modul – Vibrio harveyi AI-2 quorum sensing modulators, primary screen, JMH597 strain, luminescence/OD600 ratio; Vibrio harveyi JMH597 AI-2 luminescence/OD600 ratio, 9 h; hits give low values; strain lacks LuxN and CqsS sensors; 0 = neutral-control median; activity change, % at 7.5 µM; actives 0.4% (n = 300,000); in the data active means activity change below about -75%, passing the limit was not always enough;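 further: luminescence divided by OD600 gain over 9 h not by final OD600 alone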
Yeast Mot1 SUMO – growth restoration of Mot1-301 yeast on galactose, dose response, SUMO pathway inhibitor project, whole organism, S. cerevisiae, ATP luminescence, cherry-picked samples. S. cerevisiae Mot1-301 galactose growth, 24 h; -100 = growth of slx-deleted rescue strain. 2,300 tested, under 10 active. AID 493004, 2010. shares compounds with SUMO Mot1 rescue. growth activity, percent, % at 42 µM;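 active means Signal drops as the depositor expects, and the fitted half-maximal dose is no more than ten times the top valid tested dose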;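 further: more negative values mean stronger growth rescue toward the control strain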
* hit, by the source's call; . = not tested or not shown; + = active, no number; [ ] = remark or other dose.

SMILES	NTR1 ag	AHR activator	GRIN3A LBD mod	Cardio protect	SUMO Mot1 rescue	AI-2 QS modul	Yeast Mot1 SUMO
O=C(O)c1ccc(Oc2ccc(S(=O)(=O)c3ccc(C(=O)O)c(C(=O)O)c3)cc2)cc1	0.6	.	-0.7	-0.8	-1.6	-6.5	.
CC(C)(C)c1ccc(C(=O)NCCC(=O)N2CCN(c3ncccn3)CC2)cc1	1.6	4.5	2.4	-7.0	552.5*	14.1	0.3
COc1ccc(CCNC(=O)COC(=O)C2CC2)cc1OC	-0.5	-0.1	-2.1	0.9	9.5	.	.
C#CCN1C(=O)C2(OCCO2)c2ccccc21	0.9	-1.6	0.0	4.9	14.6	4.8	.
COc1cc(/C=C2\NC(=S)N(C)C2=O)ccc1OCc1cccc(F)c1	1.7	5.0	-0.5	-1.0	562.9*	27.0	0.0
Cc1cnc(C(=O)OC(C(=O)c2c[nH]c3ccccc23)c2ccccc2)cn1 (centres undefined)	0.6	9.0	1.9	8.2	532.9*	.	-0.4
Cc1c(O)ccc(C(=O)CN2C(=O)c3ccccc3C2=O)c1O	-1.3	5.1	9.1	6.9	875.7*	9.1	1.6
Cn1cc(-c2coc3c(C(=O)NCc4cccs4)cccc23)cn1	.	.	.	7.7	.	.	.
CCCN1C(=O)c2ccccc2NC1c1ccc(C)cc1 (centres undefined)	0.2	-0.3	-0.2	2.7	457.8*	14.9	1.3
O=C(NCCc1ccccc1)c1ccc(NC(=O)C2CC2)cc1	.	.	-0.5	7.7	.	.	.
C/C(=N/OCO/N=C(\C)c1ccccc1)c1ccccc1	0.0	-2.6	11.3*	-1.2	639.8*	19.9	0.1
CCN1CCCC1CN(Cc1cc2ccc(C)cc2[nH]c1=O)C(=S)Nc1ccc(OC)cc1OC (centres undefined)	-1.3	14.3	-2.2	5.9	561.8*	8.2	0.0
CCCCN(C)C(=O)CCC(=O)Nc1ccc2nc(N3CCN(C)CC3)cc(C)c2c1	3.5	5.7	-0.1	6.8	448.9*	10.6	0.1
Cn1nccc1C(=O)Nc1sc2c(c1C#N)CCCC2	1.9	29.6	2.0	-7.8	1.9	18.2	.
CCCCCCCCCCOC(=O)Cn1c(COc2ccccc2OC)[n+](C)c2ccccc21	17.6	4.3	-408.3	-21.1	835.5*	30.7	0.4
Cc1ccc(NC(=O)c2ccccc2O)cc1	1.5	19.5	-5.8	-26.5	.	-8.7	.
Cc1ccc(-c2cc(C(=O)Nc3cc(C)on3)c3ccccc3n2)cc1	0.0	9.6	4.1	-1.2	-9.9	16.8	.
COc1ccc(-c2nnn(CC(=O)NCc3ccc4c(c3)OCO4)n2)cc1OC	0.5	3.8	-0.8	-6.5	-14.6	20.2	.
CCn1nccc1C(=O)Nc1ccccc1OC	-0.3	-0.3	-0.7	-0.1	747.0*	11.8	-0.1
Cc1cccc(OCC(=O)N2CCN(C(=O)COc3ccc(Cl)cc3)CC2)c1	0.4	2.6	1.0	0.2	8.3	33.7	.
COc1ccc(CCC(=O)NNC(=S)Nc2cccc(C(C)=O)c2)cc1	0.1	5.2	-3.7	1.2	+	1.2	-0.2
CN(CC(=O)Nc1cccc(F)c1)CC(=O)Nc1cccc(S(N)(=O)=O)c1	0.6	4.0	-0.5	6.7	739.6*	6.4	0.2
OC(c1cccc(Cl)c1)c1nc(/C=C/c2ccc(C(F)(F)F)cc2)cs1 (centres undefined)	.	.	.	-7.3	.	.	.
COc1ccccc1C1c2[nH]c3ccccc3c2C[C@H]2C(=O)N(C3CCN(Cc4ccccc4)CC3)CC(=O)N12 (some centres undefined)	0.8	17.4	2.8	6.4	144.0	50.5	.
CC(C)(C)c1ccc(C(=O)N/C(N)=N/c2nc3ccccc3o2)cc1	7.7	12.4	-2.6	-10.9	40.6	18.2	.
SMILES	NTR1 ag	AHR activator	GRIN3A LBD mod	Cardio protect	SUMO Mot1 rescue	AI-2 QS modul	Yeast Mot1 SUMO
O=C(Nc1cccc(N=Cc2cc(Br)cc(Br)c2O)c1)c1ccco1	.	2.4	6.2	50.6*	765.7*	3.2	-0.8
COCC(=O)NNC(=O)c1ccccc1OC	1.8	18.9	-1.5	2.6	438.2*	32.6	-0.1
O=C(CNC(=O)c1ccco1)OCC(=O)c1cccc2ccccc12	-0.2	2.5	0.5	10.2	434.4*	31.2	-0.2
CC1CCN(C(=O)Cn2cnc3c2c(=O)n(C)c(=O)n3C)c2ccccc2S1 (centres undefined)	1.7	-4.0	-0.9	-4.4	761.2*	14.7	0.2
CCN(CC)c1ncnc2ccc(Br)cc12	-0.3	0.8	-0.6	-14.4	410.2*	-5.1	-0.5
COc1cccc(NC(=O)Nc2nnc(-c3ccccc3SCc3ccccc3)s2)c1	0.8	11.6	7.0	0.3	15.2	19.4	.
Cc1cc(C)cc(OCC(=O)N(Cc2ccccc2)C2CCS(=O)(=O)C2)c1 (centres undefined)	1.3	8.4	-2.0	2.3	-16.2	27.1	.
COCCn1c(-c2ccc(Cl)cc2)cnc1SCC(=O)NCCc1ccc(OC)c(OC)c1	-1.0	2.8	-1.5	-14.0	472.8*	24.1	0.1
CCOc1c(Cl)cc(CNCC(O)c2ccccc2)cc1OC (centres undefined)	0.0	3.4	-0.8	3.8	613.8*	6.4	0.2
CCCNCc1cc(Br)ccc1OCC(=O)NCCc1ccccc1	1.4	-1.6	-9.3	13.3	183.2	8.4	.
C[C@@H]1CN([C@H](C)CO)C(=O)CCCn2cc(nn2)CO[C@H]1CN(C)S(=O)(=O)c1ccc2ccccc2c1	.	.	.	-14.0	.	.	.
O=C(Nc1ccccc1-c1nc2ccccc2[nH]1)c1ccc(S(=O)(=O)N2CCCCC2)cc1	.	.	6.5	-1.1	.	25.9	.
COc1ccc2[nH]c(=O)c(-c3noc(-c4ccccc4)n3)cc2c1	-0.2	25.3	-0.7	6.6	177.2	3.8	.
COCC(=O)n1nc(NCc2ccc(OC)cc2)nc1NCc1ccc(OC)cc1	-0.8	-0.7	0.0	-6.8	394.4*	10.5	0.2
O=C(CSc1nc2ccc(Cl)cc2[nH]1)NCc1ccco1	-0.5	19.1	1.4	-0.9	358.5*	23.3	-0.1
CC(Sc1nnnn1C1CCCC1)C(=O)Nc1cccc(S(=O)(=O)N2CCOCC2)c1 (centres undefined)	1.5	0.9	1.2	-9.1	11.6	.	.

Source: PubChem
